From PubChem BioAssay (EPA / NIEHS) come the findings set out here.

Active and inactive are the calls of the source. The calls were made as follows: active = hit-call score of the fitted dose curve at least 0.9, where 1 is the maximum; inactive = score below 0.9.

The assay can be described thus: CCTE_Shafer_MEA_acute_firing_rate_mean: CCTE's Neural Acute Assay for Mean Firing Rate, Shafer Lab (AID 2284009). As to the method:
CCTE_Shafer_MEA_acute assay is conducted using Axion Biosystems 48 well microelectrode array (MEA) plates and Maestro recording system. Each well of the MEA plate contains a grid of 16 microelectrodes embedded in the culture surface. Electrically active cells, such as neurons, can be cultured over the electrodes, and electrical activity in these cells can be recorded extracellularly. The spontaneous firing of neurons is captured from each electrode on a microsecond timescale providing both temporally and spatially precise data. […] The CCTE_Shafer_MEA_acute assay uses primary cultures of rat cortical neurons. As these cultures mature over time, neural networks develop functional activity and form cohesive networks in which electrical activity can be highly coordinated. Baseline 40-minute recordings are made on days post-plating 13 or 15, followed by a secondary 40-minute recording after chemical exposure.CCTE_Shafer_MEA_acute_firing_rate_mean is a component of the CCTE_Shafer_MEA_acute assay. It measures the frequency number of spikes (action potential firings) as the total number of spikes divided by the length of the recording in a microelectrode array (MEA) using Axion Biosystems Maestro 768 channel amplifier with the AxIS adaptive spike detector. The firing rate is divided by the number of electrodes to report a well-mean value. The recordings before and after chemical treatment are used to calculate a percent change in the mean firing rate in each well.Data from the assay component CCTE_Shafer_MEA_acute_firing_rate_mean was analyzed into 1 assay endpoint. This assay endpoint, CCTE_Shafer_MEA_acute_firing_rate_mean, was analyzed in the negative analysis fitting direction relative to DMSO as the negative control and baseline of activity. Using a type of functional reporter, gain or loss-of-signal activity can be used to understand electrical activity.
Spontaneous activity in the cortical cultures was recorded using an Axion Biosystems Maestro 768 channel amplifier and Axion Integrated Studios (AxIS) v1.8 (or later) software. The amplifier recorded from all channels simultaneously (gain = 1200 x; sampling rate = 12.5 kHz/channel): raw signals were filtered with a Butterworth band-pass filter (300-5000 Hz), which filters out slower local field potentials leaving only fast potentials, i.e., "spikes", arising from extracellular currents associated with action potentials (Pine 2006; Wheeler and Nam 2011). On-line spike detection of filtered signals was conducted with the AxIS adaptive spike detector, using a threshold of 8x the root mean squared (rms) noise on each channel. Any electrodes with rms noise levels greater than 5 uV were grounded (e.g., no data were recorded). Once grounded, an electrode was grounded for the duration of the experiment. All recordings were conducted at 37 C. Wells were deemed usable if on the day of the exposure >/= 10 electrodes were active (defined as >/= 5 spikes/min). On DIV 13 or 15, a minimum of three wells from one cortical culture preparation were treated with each compound (0.03-40 uM). Prior to recording baseline activity, each mwMEA plate was placed in the Maestro at 37 C and allowed to sit for 20 min while firing rates stabilized. Baseline activity (40 min) was recorded before the addition of each compound. An additional 40 min of spontaneous activity was recorded in the presence of each compound. Changes in network parameters relative to baseline were assessed following compound treatment.
As for `CCCCCCCCCCCCc1cccc(S(=O)(=O)O)c1`, the compound was called inactive.
On the same count and under the same terms, the same measure for `CN(C)C(=S)S`: “inactive”.
On to `CC(C)[C@@H](Nc1ccc(C(F)(F)F)cc1Cl)C(=O)OC(C#N)c1cccc(Oc2ccccc2)c1` (stereo not given in full), for which the AC50 is 1250 nM (active).
Consider `N#Cc1cccnc1`, for which the result was inactive.
Same read-out and setting: the same measure for `Clc1cccc(Cl)c1Cl`: “inactive”; for `Cc1ccccc1OP(=O)(Oc1ccccc1C)Oc1ccccc1C`: “inactive”; for `CS(=O)(=O)c1ccc(C(=O)C2C(=O)CCCC2=O)c(Cl)c1COCC(F)(F)F`: “inactive”.
On to `CC1(C)[C@H](C(=O)O[C@H](C#N)c2cccc(Oc3ccccc3)c2)[C@@H]1/C=C(\Cl)C(F)(F)F`, for which the AC50 was 1180 nM (active).
For the compound `CCCCOC(=O)COC(=O)c1ccccc1C(=O)OCCCC`, the half-maximal activity concentration (AC50) was 19.6 nM (active).
For `O=C(Cc1ccccc1)OCCc1ccccc1`, the AC50 was 3 nM (active).
On to `OCCCCO`, for which the result was inactive.
Consider `CC(C)(C)c1ccccc1O`, for which the half-maximal activity concentration (AC50) was 4870 nM (active).
On the same count and under the same terms, next, `Oc1ccc(Cc2ccc(O)cc2)cc1`: 3.77 nM (active).
On the same count and under the same terms, the same measure for `Oc1cc(Cl)c(Cl)cc1Cl`: 34200 nM (active); for `Cc1cc(C(F)(C(F)(F)F)C(F)(F)F)ccc1NC(=O)c1cccc(I)c1C(=O)NC(C)(C)CS(C)(=O)=O`: 1680 nM (active).
